Key:
Experiment in all cases: PBM binding z-score (relative to random genomic background probes); higher = stronger binding; sequences stand for … in GC…GCGATTGACAGCGTAGAATGAAGG
[1] = system: RARb homodimer (NR concentration 270 nM)
Summary of the method: (§1)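 The probes on custom Agilent 4×180K protein-binding microarrays were double-stranded, with 34-nt variable regions bearing direct-repeat seeds, single-nucleotide variants, half-site ablations and random human genomic background sequences. Incubation lasted 1 h with ligand-free nuclear receptor dimers in PBS pH 7.4, 2% milk, 0.02% Triton X-100, 1 mM DTT, 0.2 mg/mL BSA and 0.4 mg/ml salmon testes DNA. Antibodies against each partner (one per run) detected bound dimers, and fluorescence scans were regression-normalized. Binding z-scores take the random background probes as reference.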

[2] = system: RARg:RXRa (NR concentration 270 nM, RXRa partner concentration 90 nM)
Summary of the method: as §1

[3] = system: RARg homodimer (NR concentration 270 nM)
Summary of the method: as §1

[4] = system: RXRa DBDmut IVT, anti-RXR (DBD mutation: RXRa K156A/R161A, NR concentration 90 nM)
Summary of the method: as §1

[5] = system: RXRa homodimer (NR concentration 180 nM)
Summary of the method: as §1

[6] = system: THRa:RXRa (NR concentration 90 nM, RXRa partner concentration 90 nM)
Summary of the method: as §1

[7] = system: THRa homodimer (NR concentration 90 nM)
Summary of the method: as §1

[8] = system: VDR homodimer (NR concentration 270 nM)
Summary of the method: as §1

Sequence	PBM binding z-score [1]	PBM binding z-score [2]	PBM binding z-score [3]	PBM binding z-score [4]	PBM binding z-score [5]	PBM binding z-score [6]	PBM binding z-score [7]	PBM binding z-score [8]
GCTGCTAGGTCAACTGATGGTCAGCTACAGCTCG	3.81	5.01	5.31	1.56	2.82	2.94	0.9	0.228
CCTGCTAGGTCATGGTCAGCAAATCTACAGTATG	2.81	4.02	4.6	1.74	2.84	3.09	1.37	0.339
ATCTCTAGGTAAGACTCAGTTCAGCGAAGAACGC	0.706	0.274	0.294	0.439	0.4	0.927	0.802	1.48
AGTCAAAGTCCACTAGGTAACGTAAGATTCAGCT	0.615	0.39	0.85	0.801	-0.0426	0.284	0.284	-0.159
TTACCAAGGTGAGCTGAGGTCGTCGATCCAACTC	1.49	1.37	1.36	-0.22	1.75	4.74	2.4	1.02
CTACCAAGGTGAACAAGGACGTTGATTACTATTC	0.951	0.848	1.13	0.601	0.715	2.43	1.36	0.537
ACAGACACGTGAGTGAAGGTAACTCAGCTGGACG	-0.372	-0.114	0.0531	-0.182	0.149	-0.478	-0.846	-0.417
CTCGAAAGGCCGTGCTCAGGTGAGTATACCAAAC	0.384	0.136	0.46	0.0515	-0.297	1.61	0.381	-0.249
GATACAGGGTCAGCTAGAGGCCAGAGAATGGAAA	3.39	6.83	5.12	1.73	4.78	3.35	0.483	0.71
ATACCAAGGTGATCATGAGGTCGTTGATACTAAC	1.85	2.23	1.18	1.08	1.75	3.55	2.94	3.15
TCTAGCAGGCCAGAGGGTCACTAAAGAGGTACGG	2.52	2.5	2.05	-0.16	2.02	1.39	-0.413	0.287
TGGATGAGGTTATAAGATCAGGGAACGTTGCAAA	0.465	1.53	1.24	0.341	1.97	1.91	0.397	0.65
CCTAGCAGGCCAATCTGAGTCACTCAAGGCTTGA	-0.614	-0.539	-0.118	0.122	-0.769	-0.175	-0.499	-0.793
TCTTGTAGATCAACAGGAGGTTAAGCAAGATCGA	0.427	0.916	0.301	0.224	1.01	1.24	-0.612	-0.456
CAAACTAAGTCACAGAGGTCAAAGTCCGTGCGTA	4.47	5.34	4.96	2.26	5.91	3.71	1.87	4.45
TCTCGGAGGACACGAAAGGTCAGAGTTCGACATC	5.05	5.04	5.71	1.45	5.12	3.77	1.57	3.65
CGTCCAAGGTCAGAGATGTCAGTGAATGCCGAGT	3.66	4.35	5.29	2.72	3.3	3.29	1.9	1.82
GCTTGTAGATCAAGATTAAGAAAGACTAAGCTAA	-1.07	-0.362	-0.206	-0.488	-0.324	-0.364	-0.81	-0.356
AGAACAAGGGCACGCTGAGTTGATAGCAGAGTAG	1.11	1.6	1.99	1.22	0.942	1.28	-0.108	1.07
CAAACTAGGTCACCGGAAGGTCAAAGTACGCATG	5.73	8.48	7.65	2.43	6.46	4.8	3.25	3.52
TCTCGGAGGACACGAAGGTCAGGGCTTTCCAGAG	4.09	3.4	3.91	0.802	2.43	3.13	1.27	1.16
CCTTACGGGTCACGAGGCTATAGCACGACGAGCG	3.24	5.45	5	0.992	6.22	3.16	0.466	0.849
CAGCCTAGGTCAGGGCCAGTATGGGAGGAACGTT	2.38	3.22	3.76	-0.69	1.38	1.95	0.312	-0.378
ATCTCTAGGTAAAGTTCAGTGAAAGATCGATAGA	2.65	2.18	2.77	1.72	1.42	1.24	0.317	2.53
TCTTGTATATCAAAGGTTAAGAAAGCCGAAGCCT	1.82	1.98	1.32	0.935	2.92	1.58	0.181	0.26
GATACAGGGTCGAGGCCAGAGTACGCGTATTGAT	1.31	1.98	1.9	0.497	2.13	1.67	0.075	0.897
CCTACTGGGCCAAGGTCATTGAACAGTCAAAGCA	3.4	3.82	3.72	0.677	3.68	3.5	2.14	2.77
ACTATTAGTTGAGACGAGGGCAGCCGATAGGTTG	0.756	0.374	0.715	0.298	0.449	2.02	0.0606	0.189
TCTGGTAGATCAAGCAGGTTAAGAAAGCCTGAGT	-0.182	-0.3	-0.211	0.0546	0.202	-0.00478	-0.796	0.261

— the supplement of paper PMC6555819
